Sampled rows, rich in hits. Any-hit rate of the full collection: about 1.2%.
Sa RN4220 lethal: growth inhibition of S. aureus RN4220, primary screen, OD600; 16 h; inhibition, % (concentration not given with the values); 330,000 compounds, 0.33% hits; AID 1259311, 2017; in the data active = inhibition above about 85%
BJeLR viability: MLPCN primary cell-based screen for lethality selective to Ras in HRASV12 cells; BJeLR (HRASV12) viability, CellTiter-Glo ATP luminescence, 48 h; AID 1554, 2009; 300,000 compounds, 0.17% hits; inhibition, % (test concentration not listed); in the data active = inhibition above about 50%
PriA SSB inh: inhibitors of Klebsiella pneumoniae PriA binding to SSB C-terminal tail, primary screen, biochemical, AlphaScreen. PriA–SSB C-terminal tail interaction (Klebsiella pneumoniae). AlphaScreen SSBct-PriA binding, biotinylated peptide. inhibition, % at 33 µM. 430,000 compounds, 0.6% hits; in the data active = inhibition mostly above about 37%, no sharp cut-off; inactive = mostly below about 20%
Sa ugtP lethal: growth inhibition of ugtP-null S. aureus, primary screen, RN4220 ugtP deletion, OD600 | AID 1259309, 2017 | 330,000 compounds, 0.54% hits | 16 h | growth inhibition, % (test concentration not listed); in the data active = growth inhibition above about 68%
MazF activator: activators of E. coli MazEF toxin-antitoxin RNase, primary screen, biochemical, fluorescence, uHTS; FAM/BHQ RNA-DNA oligo cleavage fluorescence, 5 h; activation, % at 20 µM; 350,000 compounds, 0.32% hits; in the data active = activation above about 50%
Target sequence (P0AE70 whole entry, looked up): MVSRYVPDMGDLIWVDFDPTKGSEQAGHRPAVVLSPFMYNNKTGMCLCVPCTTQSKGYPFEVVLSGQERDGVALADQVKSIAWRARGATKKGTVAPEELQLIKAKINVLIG
A number is an active result; – = inactive; · = not tested or not shown; + = active, no number.

SMILES	Sa RN4220 lethal	BJeLR viability	PriA SSB inh	Sa ugtP lethal	MazF activator
CN(N=Nc1ccc([N+](=O)[O-])cc1)c1ccccc1	·	–	–	·	+
CCN(c1ccccc1)S(=O)(=O)c1ccc(C(=O)N(CCCN(C)C)c2nc3cc4c(cc3s2)OCO4)cc1	–	–	–	–	–
CCOc1ccc(Cc2c(O)nc(SC)[nH]c2=O)cc1	·	·	·	·	–
O=C(C[N+]1(CC#Cc2ccccc2)CCOCC1)c1ccccc1	–	–	–	–	–
COc1ccccc1NS(=O)(=O)c1cccc(C(=O)NN=Cc2ccc([N+](=O)[O-])o2)c1	98	·	–	99	·
COc1cc(C=NNC(=S)NCCN2CCOCC2)cc(OC)c1O	–	·	–	–	·
N#CC1=C2N=C(N)c3ccccc3N2C2=C(C(=O)CCC2)C1c1ccc(F)cc1 (stereo unspecified)	–	–	–	–	–
O=C1NC(=S)S/C1=C\c1ccc(SCc2ccccc2)o1	92.8	·	–	89.5	–
CN(C)c1ccc(C=Cc2cc[n+](C)c3ccccc23)cc1	94.7	·	·	92.6	·
COc1cc(/C=N\N(C(=O)c2ccc(Cl)s2)c2nc3ccc(F)cc3s2)cc(OC)c1OC	·	·	–	·	·
C=CCc1c(C)nc2c(-c3ccccc3)cnn2c1NCCc1ccc(OC)c(OC)c1	·	·	36	·	·
CC(NC(=O)C1CCN(S(=O)(=O)c2ccc3nc4c(c(C(=O)O)c3c2)CCCC4)CC1)c1ccccc1 (stereo unspecified)	–	–	–	–	–
COc1cc(C2c3cc4c(cc3C(OC3OC5COC(c6cccs6)OC5C(O)C3O)C3COC(=O)C23)OCO4)cc(OC)c1O (stereo unspecified)	·	73.4	–	·	–
COC(=O)c1ccc(C(=O)Nc2nnc(-c3ccc4c(c3)CCCC4)o2)cc1	·	·	38	·	·
Cc1ccc(C(=O)N/N=C\c2ccc([N+](=O)[O-])s2)cn1	·	–	·	·	–
C#CCOCCOCCOCCNc1nc(N2CCN(C(=O)C(Cc3cc4ccccc4[nH]3)n3cc(C(N)C(C)CC)nn3)CC2)nc(N2CCN(C(=O)C(Cc3cc4ccccc4[nH]3)n3cc(C(N)C(C)CC)nn3)CC2)n1 (stereo unspecified)	·	–	43	·	–
CCOc1ccc(Br)cc1CNCc1cccnc1	–	–	–	–	–
Cc1cc(C)c2nc(NC(=O)C3CSC4(C)CCC(=O)N34)sc2c1 (stereo unspecified)	–	·	–	–	–
Cc1ccc(-n2nnnc2C(Cl)c2nnnn2-c2ccc(C)cc2)cc1	97	–	–	99	–
CC(Oc1ccc(Cl)cc1Cl)c1nc(-c2ccc(NC(=O)c3cccnc3)cc2)no1 (stereo unspecified)	–	72.3	–	–	–
COc1ccccc1NC(=O)CSc1n[nH]c(-c2ccccn2)n1	–	–	77	–	–
CCCCCC1CN(C2CCCCC2)C(=O)C1CC(=O)NCc1ccccc1 (stereo unspecified)	–	·	·	–	·
Cc1nn(-c2ccccc2)c2sc(C(=O)Nc3ccccc3F)cc12	·	·	–	·	·
COc1ccc(-n2c(/C=C/c3ccc(O)cc3)nc3ccccc3c2=O)cc1	–	–	–	–	–
CCOc1ccc(N/C=C/C(=O)c2ccc(OC)cc2)c([N+](=O)[O-])c1	–	–	·	–	91
SMILES	Sa RN4220 lethal	BJeLR viability	PriA SSB inh	Sa ugtP lethal	MazF activator
O=C(CN1CCN(Cc2ccc3c(c2)OCO3)CC1)Nc1ccc(F)cc1	–	–	–	–	–
CC(OC(=O)Nc1cccc(Cl)c1)C(=O)O (stereo unspecified)	·	–	–	·	–
Cc1cc(NC(=O)c2cc3ccccc3o2)n(-c2nc3c(cnn3-c3ccc(F)cc3)c(=O)[nH]2)n1	·	·	–	·	·
CCOc1ccc(N)c([N+](=O)[O-])c1	·	·	39	·	·
CCN(CC)c1ccc(-c2c(C#N)c(N)nc(OC)c2C#N)cc1	–	–	–	–	75.4
COc1ccc(C=c2sc(=CC(=O)c3ccc(C)cc3)[nH]c2=O)c(OC)c1	–	·	–	89	·
Nc1ccc(N=Nc2ccccc2)c2cccnc12	–	–	59	–	–
Nc1ccc(SCc2nc3cccc4c3n2CCC4)cc1	·	–	44	·	–
S=c1[nH]nc(C2CCCCC2)n1N=Cc1ccco1	–	·	–	–	·
CCCCn1c(NS(=O)(=O)c2ccccc2)c(S(=O)(=O)c2ccc(C)cc2)c2nc3ccccc3nc21	–	–	57.8	–	–
C=CCc1ccc(OCCCCN2CC(C)CC(C)C2)c(OC)c1 (stereo unspecified)	–	–	–	–	–
O=c1cc(-c2ccccc2)[nH]n1-c1nc2ccccc2[nH]1	–	–	68.8	–	–
COc1ccc2sc(-c3ccccc3OC)c(-c3ccc(OCCN(C)C)cc3)c2c1	–	·	–	88	–
CCC(=O)c1ccc(OCC(O)CNCc2ccc(F)cc2)cc1 (stereo unspecified)	–	–	–	–	–
CC(C)(C)C(=O)NC(Nc1cccc2cccnc12)C(Cl)(Cl)Cl (stereo unspecified)	–	–	87	–	–
N#Cc1ccc(OCC(=O)OCC(=O)Nc2cc(C(F)(F)F)ccc2N2CCOCC2)cc1	–	–	–	–	–
Cc1ccc(O)c(Nc2nc(-c3ccccc3)nc3ccccc23)c1	–	–	–	–	–
Cc1ccc(NC(=O)C2CC(=O)NC(N3CCCCC3)=N2)cc1Cl (stereo unspecified)	–	–	–	–	–
Oc1ccc(-c2cccc(-c3ccc(O)cc3)n2)cc1	98.1	–	–	99.1	–
O=C(Cc1csc2nc(-c3ccccc3)cn12)Nc1ccc2c(c1)OCCO2	·	·	44	·	·
COc1ccc(NC(=S)NC(=O)/C=C/c2cccs2)cc1	–	–	–	83.9	–
O=C1CC(N(CCc2ccccc2)C(=S)Nc2ccccc2)C(=O)N1c1ccc(Br)cc1 (stereo unspecified)	98.3	–	–	97.8	–
CC1(C)OC(c2ccccc2)=C/C(=C/C=C2C(=O)c3ccccc3C2=O)O1	–	–	–	–	–
COc1cc(OC)c(NC(=O)c2cc(-c3cc[nH]c3)n[nH]2)cc1Cl	·	·	29.0	·	·
COC(=O)c1ccc(=O)[nH]n1	·	·	–	·	·
SMILES	Sa RN4220 lethal	BJeLR viability	PriA SSB inh	Sa ugtP lethal	MazF activator
O=C(Nc1nnc(-c2ccc(Cl)s2)o1)C1CC(=O)N(c2ccccc2)C1 (stereo unspecified)	·	·	–	·	·
CCCCN1C2=NCCCN2c2ccccc21	–	–	–	–	–
CCOC(=O)c1ccc(NC(=O)N2C[C@@H]3C[C@H](C2)c2cccc(=O)n2C3)cc1	·	·	–	·	·
COC1C=CO[C@@]2(C)Oc3c(C)c(O)c4c(O)c(c(C=NN5CCN(C6CCCC6)CC5)c(O)c4c3C2=O)NC(=O)C(C)=CC=CC(C)C(O)C(C)C(O)C(C)C(OC(C)=O)C1C (stereo partly specified)	99.0	·	·	98.2	·
COc1cccc(/C=c2\s/c(=C/C(=O)c3ccc(C)cc3)[nH]c2=O)c1OC	·	–	·	·	–
S=C(N/N=C/c1ccccc1Cl)Nc1ccccc1	·	–	·	·	–
Cc1nccn1-c1ccc(C(=O)Nc2ccccc2F)nn1	·	·	–	·	·
O=P1(c2ccccc2)Nc2ccccc2N1c1ccccc1 (stereo unspecified)	–	·	57	–	–
O=[N+]([O-])c1cc2c(cc1C=Nn1c(-c3ccccn3)n[nH]c1=S)OCO2	–	·	98.8	–	·
CC1c2cccc(O)c2C(O)=C2C(=O)C3(O)C(O)=C(C(N)=O)C(=O)C(N(C)C)C3C(O)C21 (stereo unspecified)	98	·	·	100	·
CCC1(C)OC(c2ccccc2)=C/C(=C/C=C2C(=O)NC(=O)NC2=O)O1 (stereo unspecified)	–	–	–	–	67
Oc1ccccc1N=N/C(=N/Nc1ccccc1O)c1ccccc1	·	–	–	·	–
O=C(COc1cccc(F)c1)N1c2ccccc2Sc2ccccc21	–	–	–	–	–

Screening results: PubChem BioAssay, several laboratories
